Drawing on PubChem BioAssay (NCI), this text covers growth inhibition for 21 molecules.

SMILES strings stand for the structures. “And” between values parts separate entries of the source, which are not always exact repeats. Equal values may be shown once. About 79,000 compounds went through this panel and 15% of them were active in at least one assay; those are over-represented in the sample as a whole. Unmarked numbers belong to inactive results. The source made the active and inactive calls. Cut-off read from the data, not from the text of the source: active = growth inhibition above about 70%; inactive = the rest.

One assay is described as follows: NCI Yeast Anticancer Drug Screen. Data for the bub3 strain (AID 167). To be noted: S. cerevisiae bub3 mutant strain, at 5.0 µM (retest, dose inferred, filed as 0.5), active compounds read high. The procedure: Growth inhibition of yeast strains with defined genetic alterations is measured as a screen for potential anti-cancer activity. Selected strains with alterations in DNA damage repair or cell cycle control were exposed to compounds and growth inhibition was measured relative to vehicle treated controls. The strain used in this assay is bub3
For the molecule `O=C(O)C1CC2c3ccccc3C1([N+](=O)[O-])c1ccccc12` (stereo unspecified), the growth inhibition is 2%.

As to `ClCCN1CCOCC1`, the growth inhibition was 34%.

Regarding `CCC[CH2][Sn]1([CH2]CCC)[O]c2ccccc2[O]1`, the growth inhibition was 35%.

Consider `COc1ccc([As]=[As]c2ccc(OC)c(I)c2)cc1I` (stereo unspecified), for which the growth inhibition was 99% (active).

On to `O=C(NCC1(O)N=C(c2ccc(F)cc2)c2ccsc2-n2cccc21)c1ccc(Cl)cc1Cl` (stereo unspecified), for which the growth inhibition is 9%.

As for `CC1Oc2cc3c(-c4c(O)cc(O)c5c(O)c6c(cc45)OC(C)C(C)C6=O)c(O)cc(O)c3c(O)c2C(=O)C1C` (stereo unspecified), the growth inhibition is -8%.

`CCOP(=O)(OCC)C(O)c1ccccc1Cl` (stereo unspecified): the growth inhibition is -5%.

As for `COC1CCC(OC2CC(C3(C)CCC4(CC(O)C(C)C(C(C)/C=C(\C)C(=O)C(C)CC(C)C(=O)O)O4)O3)OC3(OC(C4OC(O)(CO)C(C)CC4C)CC3C)C2C)OC1C` (stereo unspecified), the growth inhibition was -5%.

For the molecule `O=c1ccc(N=Cc2ccc(N(CCCl)CCCl)cc2)ccc1O`, the growth inhibition is 95% (active).

For `COc1ccc([As+](c2ccccc2)(c2ccccc2)c2ccccc2)cc1`, the growth inhibition is 95% (active).

The same assay, now with this note: S. cerevisiae bub3 mutant strain, at 50.0 µM (retest, dose inferred, filed as 5.0), active compounds read high.
In the case of `O=C(O)C1CC2c3ccccc3C1([N+](=O)[O-])c1ccccc12` (stereo unspecified), the growth inhibition is 6%.

For the molecule `ClCCN1CCOCC1`, the growth inhibition was 98% (active).

`CCC[CH2][Sn]1([CH2]CCC)[O]c2ccccc2[O]1`: the growth inhibition was 95% (active).

As for `COc1ccc([As]=[As]c2ccc(OC)c(I)c2)cc1I` (stereo unspecified), the growth inhibition is 99% (active).

`O=C(NCC1(O)N=C(c2ccc(F)cc2)c2ccsc2-n2cccc21)c1ccc(Cl)cc1Cl` (stereo unspecified): the growth inhibition was 66%.

For the molecule `CC1Oc2cc3c(-c4c(O)cc(O)c5c(O)c6c(cc45)OC(C)C(C)C6=O)c(O)cc(O)c3c(O)c2C(=O)C1C` (stereo unspecified), the growth inhibition is 81% (active).

In the case of `CCOP(=O)(OCC)C(O)c1ccccc1Cl` (stereo unspecified), the growth inhibition is -6%.

On to `COC1CCC(OC2CC(C3(C)CCC4(CC(O)C(C)C(C(C)/C=C(\C)C(=O)C(C)CC(C)C(=O)O)O4)O3)OC3(OC(C4OC(O)(CO)C(C)CC4C)CC3C)C2C)OC1C` (stereo unspecified), for which the growth inhibition is 59%.

Regarding `O=c1ccc(N=Cc2ccc(N(CCCl)CCCl)cc2)ccc1O`, the growth inhibition was 93% (active).

Take `COc1ccc([As+](c2ccccc2)(c2ccccc2)c2ccccc2)cc1`: the growth inhibition is 99% (active).

The same assay, now with this note: S. cerevisiae bub3 mutant strain, at 50.0 µM, active compounds read high.
For `C=CCC1(CC=C)C(=O)N(C)C(=O)N(C)C1=O`, the growth inhibition was 5.2%.

Take `O=C(O)C1CC2c3ccccc3C1([N+](=O)[O-])c1ccccc12` (stereo unspecified): the growth inhibition was 3.5%.

`ClCCN1CCOCC1`: the growth inhibition is 98.1% (active).

Regarding `O=[As](O)(O)c1cc(F)ccc1F`, the growth inhibition is -8%.

In the case of `CN(Cc1ccccc1)C1=NCCN1`, the growth inhibition is 15.1%.

On to `CCCCCCCCCCC(O)C1CCC(C(O)CCC(O)C2CCC(CCCCCCC[C@H](O)CC3=C[C@@H](C)OC3=O)O2)O1` (stereo partly specified), for which the growth inhibition was 19.1%.

With `CCC[CH2][Sn]1([CH2]CCC)[O]c2ccccc2[O]1`, the growth inhibition is 89.4% (active).

For `CC1(C)SC2C(NC(=O)Cc3ccccc3)C(=O)N2C1C(=O)O` (stereo unspecified), the growth inhibition was -36.1%.

`S=P(Nc1ccccc1Cl)(Nc1ccccc1Cl)c1ccccc1`: the growth inhibition was 39.4%.

On to `C=C1CC2CC[C@@]34CC5O[C@@H]6C(O[C@H]7CC[C@H](CC(=O)OC8C(C)C9OC%10C[C@]%11(C[C@@H]%12O[C@]%13(CC(C)[C@@H]%14O[C@H](C(O)CC(O)CO)C[C@@H]%14O%13)CC(C)[C@@H]%12O%11)OC%10CC9O[C@H]8C[C@H]8OC(CC[C@@H]1O2)C[C@@H](C)C8=C)OC7[C@@H]6O3)[C@H]5O4` (stereo partly specified), for which the growth inhibition is 91.1% (active).

Consider `CC(C)(C)C1=C(Br)C(OC(=O)C(F)(F)F)(C(C)(C)C)OP1(=O)c1ccccc1` (stereo unspecified), for which the growth inhibition is -10.3%.

Turning to `COc1ccc([As]=[As]c2ccc(OC)c(I)c2)cc1I` (stereo unspecified), the growth inhibition was 99.6% (active).

In the case of `O=C(NCC1(O)N=C(c2ccc(F)cc2)c2ccsc2-n2cccc21)c1ccc(Cl)cc1Cl` (stereo unspecified), the growth inhibition is 94.5% (active).

`CC1Oc2cc3c(-c4c(O)cc(O)c5c(O)c6c(cc45)OC(C)C(C)C6=O)c(O)cc(O)c3c(O)c2C(=O)C1C` (stereo unspecified): the growth inhibition is 81.2% (active).

Turning to `[CH3][Sn]([CH3])([CH3])[O][N+](=O)[O-]`, the growth inhibition was 48.7%.

Consider `CCN(CCCl)c1ccc(NC(=O)c2cc(C(=O)NCCN(C)C)cc(C(=O)Nc3ccc(N(CC)CCCl)cc3)c2)cc1`, for which the growth inhibition is -1.4%.

Regarding `CCSCCC(N)C(=O)O` (stereo unspecified), the growth inhibition was -19.9% and 6.05%.

As to `CCOP(=O)(OCC)C(O)c1ccccc1Cl` (stereo unspecified), the growth inhibition was 17.2%.

Consider `COC1CCC(OC2CC(C3(C)CCC4(CC(O)C(C)C(C(C)/C=C(\C)C(=O)C(C)CC(C)C(=O)O)O4)O3)OC3(OC(C4OC(O)(CO)C(C)CC4C)CC3C)C2C)OC1C` (stereo unspecified), for which the growth inhibition is 58.1%.

As to `O=c1ccc(N=Cc2ccc(N(CCCl)CCCl)cc2)ccc1O`, the growth inhibition is 93% (active).

For the molecule `COc1ccc([As+](c2ccccc2)(c2ccccc2)c2ccccc2)cc1`, the growth inhibition is 99% (active).
